# Measured values reported in PubChem BioAssay AID651640 (Broad Institute, 2012).
# Among all 350,000 compounds or so, about 6,000 (1.7%) were called active. Another 5% or so got no clear call; they are omitted. The entries come from a sample that favours actives as a whole. A number with no mark means an inactive call. Rule as the data show it: active = CPE inhibition above about 20% (passing the limit was not always enough); inconclusive = no clear call, values can overlap the other calls; tested in BHK-21 cells.
# Experiment: protection of cells from dengue 2 killing – plate reader, single concentration, primary screen (AID 651640);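 also: 0% = median of neutral control wells and 100% = median of positive control wells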
# Details: DENV2-infected cells, cytopathic effect rescue, at 9.99 µM, hits give high values
row,SMILES,CPE inhibition
1,C[C@@H]1CN([C@@H](C)CO)C(=O)c2cc(NC(=O)Cn3cnnn3)ccc2O[C@H]1CN(C)Cc1ccc(C(F)(F)F)cc1,-5.69%
2,COc1cccc(S(=O)(=O)Nc2ccc3c(c2)C(=O)N(C)C[C@@H](OC)[C@@H](C)CN[C@@H](C)CO3)c1,2.43%
3,CCCOC(=O)c1c(NC(=O)c2cnn3c2NC(c2ccccc2)CC3C(F)(F)F)sc2c1CCCC2 (stereo not given),84.1% (active)
4,COc1ccccc1S(=O)(=O)N1CC[C@@H]2[C@H](CO)Nc3ccc(-c4ccccc4F)cc3[C@@H]21,-1.18%
5,COc1ccc(C2(C)NC(=O)N(CC(=O)c3ccc4c(c3)OCO4)C2=O)cc1 (stereo not given),53.4% (active)
6,C[C@@H]1CN([C@H](C)CO)S(=O)(=O)c2ccc(C#C[C@@H](C)O)cc2O[C@H]1CN(C)C(=O)C1CCCCC1,-8.28%
7,CO[C@@H]1CN(C)C(=O)c2cc(NC(=O)C3CCOCC3)ccc2OC[C@@H](C)NC[C@@H]1C,23.2% (active)
8,COc1ccc(NC(=O)Nc2ccc3c(c2)C(=O)N([C@@H](C)CO)C[C@@H](C)[C@@H](CN(C)C(=O)CCCN(C)C)OCCCC[C@@H](C)O3)cc1,-1%
9,COc1ccc(C(=O)NCCCN2CCOCC2)cc1Br,8.89%
10,C[C@H](O)C#Cc1ccc2c(c1)O[C@H](CN(C)Cc1cccnc1)[C@H](C)CN([C@H](C)CO)S2(=O)=O,9.35%
11,O=C(NCc1ccccc1)C1CCN(C(=O)Cc2ccccc2)CC1,-10.5%
12,O=C(c1ccccc1F)N1C[C@H]2[C@@H](c3ccccc31)[C@@H](CO)N2C(=O)c1ccc(F)cc1,-13.2%
13,C[C@@H]1CCCCO[C@H](CN(C)Cc2ccccc2)[C@@H](C)CN([C@H](C)CO)C(=O)c2cc(NC(=O)Cc3ccccc3)ccc2O1,-14%
14,C[C@H](CO)N1C[C@H](C)[C@H](CN(C)Cc2cccc(F)c2)Oc2ncc(C#CCN(C)C)cc2C1=O,-7.01%
15,COc1ccc(NC(=O)N(C)C[C@@H]2OCCCC[C@@H](C)Oc3ccc(NS(=O)(=O)c4ccc(Cl)cc4)cc3C(=O)N([C@H](C)CO)C[C@H]2C)cc1,37.6% (active)
16,COc1cc(C(=O)OCCCN2CCOCC2)cc(OC)c1OC,49.2% (active)
17,C[C@H](CO)N1C[C@H](C)[C@@H](CN(C)C(=O)C2CC2)Oc2ncc(-c3cccc(C#N)c3)cc2C1=O,-9.11%
18,Cc1ccc2nc(-c3ccc(CN4CCC(n5cc(-c6ccccc6)[nH]c5=O)CC4)cc3)c(-c3ccccc3)nc2c1,-12.7%
19,CCN1C(=S)N[C@@H](CCc2ccccc2)[C@H](C(=O)OC)[C@H]1C,65.7% (active)
20,CCOC(=O)/C=C/c1ccccc1O,-9.35%
21,CCOc1ccc(C(=O)Nc2ccc(CN3CCOCC3)cc2)cc1Cl,29.8% (active)
22,CCCC(=O)Nc1ccc2c(c1)OC[C@H](C)N(C(=O)C1CCCC1)C[C@@H](C)[C@H](OC)CN(C)C2=O,-8.69%

row,SMILES,CPE inhibition
1,N#C[C@@H]1[C@H](c2ccccc2-c2ccc(F)cc2)[C@@H](CO)N1c1ncc(-c2ccccc2)s1,0.494%
2,CCC(=O)N(C)C[C@@H]1Oc2cc(C#CCOC)ccc2S(=O)(=O)N([C@H](C)CO)C[C@H]1C,-10.5%
3,COC(=O)c1ccc(NC(=O)CSc2nc(N)c(NC(=O)c3ccc(Br)o3)c(=O)[nH]2)cc1,-4.82%
4,CCNC(=O)C[C@H]1CC[C@@H]2[C@H](COC[C@H](O)CN2C(=O)Nc2c(C)noc2C)O1,-1.85%
5,COc1ccccc1-c1cn(CC[C@H]2CC[C@@H](NC(=O)CCN3CCCCC3)[C@@H](CO)O2)nn1,-1.83%
6,CCC(=O)Nc1ccc2c(c1)OC[C@H](C)N(CC1CCOCC1)C[C@@H](C)[C@@H](OC)CN(C)C2=O,-4.88%
7,CC1(C)CN(Cc2cccnc2)C(=O)[C@H]1CC(=O)Nc1ccc(Br)cc1,30.1% (active)
8,Cc1ccccc1NC(=O)Cc1nc(COC(=O)c2cccnc2Cl)cs1,5.7%
9,COc1ccc(-c2cn(CC[C@@H]3CC[C@@H](NC(=O)CCN4CCCCC4)[C@@H](CO)O3)nn2)cc1,-1.31%
10,O=C(CC1CC1)N1[C@@H]2CN(S(=O)(=O)c3ccccc3F)c3ccccc3[C@@H]2[C@@H]1CO,2.67%
11,CN(Cc1ccccc1F)C[C@H]1[C@@H](c2ccccc2)[C@@H](CO)N1S(C)(=O)=O,-1.35%
12,C[C@@H]1CN([C@H](C)CO)C(=O)c2cc(NC(=O)CCN3CCOCC3)ccc2O[C@H]1CN(C)Cc1ccc(Oc2ccccc2)cc1,25.3% (active)
13,CNC(=O)C[C@H]1CC[C@H]2[C@@H](COc3ccc(NS(=O)(=O)c4ccc(F)cc4)cc3C(=O)N2C)O1,-4.93%
14,Cc1ccc(S(=O)(=O)N(C)C[C@@H]2Oc3ccc(NC(=O)c4ccncc4)cc3CC(=O)N([C@H](C)CO)C[C@H]2C)cc1,20.7% (active)
15,C[C@@H]1CN([C@@H](C)CO)C(=O)Cc2cc(NC(=O)C3CCCCC3)ccc2O[C@@H]1CN(C)C(=O)Nc1ccc(C(F)(F)F)cc1,2.75%
16,CO[C@@H]1CN(C)C(=O)c2cc(NC(C)=O)ccc2OC[C@@H](C)N(C(=O)NC2CCCCC2)C[C@H]1C,-11%
17,N#C[C@@H]1[C@H](c2ccc(C#Cc3cccc(F)c3)cc2)[C@@H](CO)N1C(=O)C1CCCC1,3.79%
18,Cc1ccc(C2Nc3ccccc3C(=O)N2CCN2CCNC2=O)cc1 (stereo not given),-0.485%
19,CN1c2ccc(-c3cccc(F)c3)cc2[C@@H]2[C@@H](CCN2C(=O)Nc2ccccc2F)[C@@H]1CO,-9.74%
20,CC(C)NC(=O)Nc1ccc2c(c1)C(=O)N([C@H](C)CO)C[C@@H](C)[C@@H](CN(C)C(=O)c1ccncc1)OCCCC[C@H](C)O2,-1.8%
21,O=C(Nc1cccc(Cl)c1)N1C[C@@H]2[C@H](c3ccccc31)[C@H](CO)N2Cc1ccncc1,-4.1%
22,CCC(=O)Nc1ccc2c(c1)C(=O)N(C)[C@@H]1CC[C@H](CC(=O)NCc3ccccc3)O[C@H]1CO2,-3.19%

row,SMILES,CPE inhibition
1,Cc1noc(C)c1NC(=O)Nc1cccc2c1O[C@H](CN(C)S(C)(=O)=O)[C@H](C)CN([C@H](C)CO)C2=O,6.73%
2,C[C@@H]1CN([C@H](C)CO)C(=O)c2cccc(NC(=O)c3ccncc3)c2O[C@@H]1CN(C)S(=O)(=O)c1cn(C)cn1,15%
3,CN1C(=O)c2cc(NC(=O)Cc3ccccc3)ccc2OC[C@H]2O[C@H](CC(=O)NCc3ccc(Cl)cc3)CC[C@H]21,-3.46%
4,COc1ccccc1C(=O)NCCC(=O)NCC(c1ccco1)N1CCCCC1 (stereo not given),-2.74%
5,CCOC(=O)N1CCN(Cc2nc3cc(NC(=O)CC)ccc3n2CC)CC1,38.6% (active)
6,COc1ccc(NC(=O)N(C)C[C@H]2OCCCC[C@H](C)Oc3ccc(NS(=O)(=O)c4ccc(Cl)cc4)cc3C(=O)N([C@@H](C)CO)C[C@H]2C)cc1,12.8%
7,C[C@@H]1CN([C@@H](C)CO)C(=O)c2cc(NC(=O)Nc3cccc4ccccc34)ccc2O[C@H]1CN(C)Cc1ccc(Oc2ccccc2)cc1,29.3% (active)
8,CO[C@H]1CN(C)C(=O)c2cc(NC(=O)c3nc4ccccc4s3)ccc2OC[C@H](C)N(Cc2cccnc2)C[C@@H]1C,21.1% (active)
9,CCC(=O)Nc1ccc2c(c1)nc(CCN1CCN(c3ccccn3)CC1)n2C,0.997%
10,C[C@@H]1CN([C@@H](C)CO)C(=O)c2cccc(NS(=O)(=O)c3ccc(Cl)cc3)c2O[C@@H]1CN(C)Cc1ccccc1,10.9%
11,C[C@H]1CCCCO[C@@H](CN(C)Cc2ccc3c(c2)OCO3)[C@@H](C)CN([C@@H](C)CO)C(=O)c2cc(NC(=O)Nc3ccc(F)cc3)ccc2O1,23% (active)
12,CN(C)C(=O)c1ccc(-c2ccc([C@@H]3[C@@H](CO)N4CCCCN(Cc5cncnc5)C[C@@H]34)cc2)cc1,5.96%
13,COc1ccc2c3c([nH]c2c1)[C@@H](CO)N(Cc1cc(F)ccc1F)CC31CCN(C(=O)C2CCC2)CC1,8.85%
14,CCCC#Cc1ccc([C@@H]2[C@H](CO)N3CCCCN(S(=O)(=O)c4ccccc4F)C[C@@H]23)cc1,-29.1%
15,CCCN(C)C[C@H]1Oc2ncc(-c3ccccc3OC)cc2C(=O)N([C@H](C)CO)C[C@H]1C,1.17%
16,CC(C)NC(=O)N(C)C[C@H]1Oc2c(NC(=O)C3CCCCC3)cccc2C(=O)N([C@@H](C)CO)C[C@H]1C,-3.61%
17,C[C@@H]1CN([C@H](C)CO)C(=O)c2cc(C#CCC3CCCC3)cnc2O[C@H]1CN(C)C(=O)c1cnccn1,4.48%
18,CS(=O)(=O)N1[C@@H](C#N)[C@H](c2ccc(C#CC3CCCCC3)cc2)[C@@H]1CO,-6.42%
19,C[C@@H]1CN([C@@H](C)CO)C(=O)Cc2cc(NC(=O)CCCCCC(=O)Nc3ccccc3N)ccc2O[C@H]1CN(C)C(=O)Nc1ccc(C(F)(F)F)cc1,0.365%
20,CCOc1ccccc1Nc1ccc2nonc2c1[N+](=O)[O-],22.7% (active)
21,COC(=O)[C@]12CCCCC=C1N(Cc1ccc3c(c1)OCO3)C(=O)[C@H](CC(=O)NCc1cccs1)C2,-4.45%
